In the supplement of paper PMC6992640:
Where a name gives a salt, the structure may show the parent alone. ± gives the standard deviation of the averaged measurements.

What was measured:
Test in all cases: cell viability (% of vehicle); higher = less cytotoxic
Conditions in all cases: 10 µM; 72 h
HCI01 = test system: HCI01 (cells of a triple-negative basal-like breast cancer xenograft)
HCI03 = test system: HCI03 (cells of an ER-positive luminal breast cancer xenograft)
HCI09 = test system: HCI09 (cells of a triple-negative luminal androgen receptor type breast cancer xenograft)
HCI11 = test system: HCI11 (cells of an ER-positive luminal breast cancer xenograft)
HCI13 = test system: HCI13 (cells of an ER-positive luminal breast cancer xenograft)
HCI16 = test system: HCI16 (cells of a triple-negative basal-like breast cancer xenograft)
UCD52 = test system: UCD52 (cells of a triple-negative basal-like breast cancer xenograft)
WHIM2 = test system: WHIM2 (cells of a triple-negative basal-like breast cancer xenograft)
WHIM30 = test system: WHIM30 (cells of a triple-negative basal-like breast cancer xenograft)
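Further: PDX cells carrying CMV promoter-driven luciferase, viability read as total photon flux per second by IVIS imaging following D-luciferin, vehicle control 0.1% DMSO.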

| Structure (SMILES) | cell viability (HCI01) | cell viability (HCI03) | cell viability (HCI09) | cell viability (HCI11) | cell viability (HCI13) | cell viability (HCI16) | cell viability (UCD52) | cell viability (WHIM2) | cell viability (WHIM30) |
| --- | --- | --- | --- | --- | --- | --- | --- | --- | --- |
| CCCC(=O)[O-].[Na+] [Sodium butyrate] | 99.3 ± 20 | 85.5 | 89.8 ± 3.3 | 92.5 | 47.1 ± 5.4 | 91.9 | 73.7 ± 6.9 | 83.5 ± 18 | 119 ± 11 |
| C[N+](C)(C)CCOC(=O)CCC(=O)OCC[N+](C)(C)C.O.O.[Cl-].[Cl-] [Succinylcholine Chloride Dihydrate] | 109 ± 8 | 104 | 96.9 ± 9.6 | 97.2 | 112 ± 16 | 101 | 61.6 ± 1.2 | 89.3 ± 5.8 | 133 ± 22 |
| CC1C=CC=CC=CC=CC=CC=CC=CC(OC2OC(C)C(O)C(N)C2O)CC2OC(O)(CC(O)CC(O)C(O)CCC(O)CC(O)CC(=O)OC(C)C(C)C1O)CC(O)C2C(=O)O (centres undefined) [Amphotericin B] | 108 ± 19 | 116 | 105 ± 2.6 | 109 | 107 ± 18 | 107 | 82.2 ± 5.4 | 95.2 ± 23 | 127 ± 1.4 |
| CNCc1ccc(-c2[nH]c3cc(F)cc4c3c2CCNC4=O)cc1.O=P(O)(O)O | 161.1 ± 0.84 | 104 | 76 ± 12 | 85.9 | 145 ± 9.1 | – | 126 ± 39 | 173 ± 26 | – |
| COC(=O)N(C)c1c(N)nc(-c2nn(Cc3ccccc3F)c3ncccc23)nc1N [Riociguat] | 122 ± 4.3 | 106 | 104 ± 5.6 | 114 | 94.87 ± 0.45 | 91.6 | 104 ± 2.9 | 97.2 ± 1.1 | 124 ± 14 |
| Cc1cncc(CN2CCC(=C3c4ccc(Cl)cc4CCc4cccnc43)CC2)c1.O=C(O)C=CC(=O)O [Rupatadine Fumarate] | 89.8 ± 4.1 | 87.7 | 42 ± 3 | 70.2 | 58.2 ± 9.9 | 109 | 63.1 ± 3.4 | 78 ± 7.6 | 81.2 ± 3.8 |
| OCC1OC(c2ccc(Cl)c(Cc3ccc(OC4CCOC4)cc3)c2)C(O)C(O)C1O (centres undefined) | 94.9 ± 15 | 132 | 90.7 ± 14 | 84.1 | 87.5 ± 14 | 113 | 94 ± 1.7 | 112 ± 7 | 114 ± 9.9 |
| COC(=O)C(c1ccccc1Cl)N1CCc2sccc2C1.O=S(=O)(O)O (centres undefined) [Clopidogrel] | 102 ± 3 | 115 | 91 ± 13 | 119 | 103 ± 4.8 | 101 | 76.7 ± 16 | 80.012 ± 0.0022 | 136 ± 6.6 |
| Cc1cc(C)c2c(c1)C(N(Cc1cc(C(F)(F)F)cc(C(F)(F)F)c1)c1nnn(C)n1)CCCN2CC1CCC(C(=O)O)CC1 (centres undefined) | 41.2 ± 16 | 135 | 61.9 ± 53 | 98.5 | 51.4 ± 8.7 | 139 | 119 ± 2.1 | 91.8 ± 4.9 | 110 ± 6.3 |
| Cc1cc(C)cc(OCC2CNC(=O)O2)c1 (centres undefined) [Metaxalone] | 100 ± 16 | 155 | 108.2 ± 0.2 | 100 | 120 ± 9.4 | 137 | 105 ± 6.4 | 111 ± 4.7 | 102 ± 3 |
| NC(=O)N1CCC(CC(=O)N2CCC(C3c4ncc(Br)cc4CCc4cc(Cl)cc(Br)c43)CC2)CC1 (centres undefined) [Lonafarnib] | 72.5 ± 68 | 121 | 12.8 ± 2.5 | 163 | 43.2 ± 17 | 170 | – | 126 ± 12 | 115 ± 7.2 |
| CC1COc2c(N3CCN(C)CC3)c(F)cc3c(=O)c(C(=O)O)cn1c23 (centres undefined) [Ofloxacin] | 123 ± 23 | 173 | 135 ± 18 | 86.6 | 186 ± 11 | 133 | 138.6 ± 1 | – | 159 ± 11 |
| CCCc1nn(C)c2c(=O)nc(-c3cc(S(=O)(=O)N4CCN(C)CC4)ccc3OCC)[nH]c12.O=C(O)CC(O)(CC(=O)O)C(=O)O [Sildenafil Citrate] | 116 ± 2.8 | 144 | 96 ± 15 | 118 | 130 ± 23 | 94.4 | 88.2 ± 4 | 83.8 ± 4.8 | 53.9 ± 10 |
| COc1ccnc(C[S+]([O-])c2nc3cc(OC(F)F)ccc3[nH]2)c1OC (centres undefined) [Pantoprazole] | 123 ± 15 | 133 | 102 ± 2.6 | 103 | 97.1 ± 2.1 | 108 | 130 ± 5.1 | 100 ± 7.9 | 130 ± 7.3 |
| O=C(NS(=O)(=O)c1ccc(Br)s1)c1ccc(Cl)cc1Cl [Tasisulam] | 183 ± 32 | 126 | 84.1 ± 17 | 148 | 158 ± 6 | – | 115 ± 25 | 167 ± 16 | 172 ± 15 |
| COc1ccc(-c2ccc3cc(C(=O)O)ccc3c2)cc1C12CC3CC(CC(C3)C1)C2 [Adapalene sodium salt] | 115 ± 29 | 81.9 | 114 ± 37 | 98.3 | 183 ± 2.4 | 158 | 157 ± 19 | 104 ± 10 | 96.8 ± 6.8 |
| COC(=O)Nc1nc2cc(C(=O)c3ccccc3)ccc2[nH]1 [Mebendazole] | 134 ± 45 | 110 | 119 ± 45 | 68.6 | 88.9 ± 15 | 177 | 103.3 ± 0.22 | 92.6 ± 18 | 110.3 ± 0.28 |
| CS(=O)(=O)N1CCN(Cc2cc3nc(-c4cccc5[nH]ncc45)nc(N4CCOCC4)c3s2)CC1 | 190 ± 66 | 94.8 | 89.23 ± 0.75 | 114 | 90.7 ± 3.3 | – | 88.5 ± 15 | 63.7 ± 3.2 | – |
| Cl.O=C1c2cccc3c2C(CCC3)CN1C1CN2CCC1CC2 (centres undefined) [Palonosetron HCl] | 86 ± 15 | 87.8 | 118 ± 38 | 94.8 | 100 ± 12 | 111 | 76.3 ± 4.4 | 82.6 ± 5.7 | 104 ± 8.2 |
